Several values for one entry are separate records, joined by “and”; a condition that tells them apart may be missing. Equal entries are not always repeated. About 2,000 (36%) of roughly 5,500 compounds were called active. Another 18% or so got no clear call; they are omitted. Rule as the data show it: active = normalized growth mostly below about 0.91 (no sharp cut-off); inconclusive = no clear call, values can overlap the other calls; inactive = mostly above about 0.92. Some of the results follow.
Test: chemical genetic growth profiling, strain panel (AID 1159580);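 also: tested at 20 µM; growth read once vehicle control cultures reached saturation at 30 °C; 1 = growth at the plate median or of vehicle wells; lower values mean less growth of the strain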
Details: growth OD

Measured: normalized growth

NC(CO)C(=O)NNCc1ccc(O)c(O)c1O (configuration not stated)
active: S. cerevisiae deletion strains, locus YMR058W, strain fet3, stronger effect = lower value 0.688 | S. cerevisiae deletion strains, locus YNL209W, strain ssb2, stronger effect = lower value 0.9
inactive: S. cerevisiae deletion strains, locus YJR066W, strain TOR1, stronger effect = lower value 0.99 | S. cerevisiae deletion strains, locus YJR075W, strain HOC1, stronger effect = lower value 1.01 and 0.944 | S. cerevisiae deletion strains, locus YKL009W, strain mrt4, stronger effect = lower value 0.973 | S. cerevisiae deletion strains, locus YKL068W, stronger effect = lower value 1.01 | S. cerevisiae deletion strains, locus YKL085W, strain MDH1 (second series), stronger effect = lower value 1 | S. cerevisiae deletion strains, locus YKL085W, strain MDH1, stronger effect = lower value 1 | S. cerevisiae deletion strains, locus YKL160W, strain elf1, stronger effect = lower value 1.02 | S. cerevisiae deletion strains, locus YKR001C, strain vps1, stronger effect = lower value 0.986 | S. cerevisiae deletion strains, locus YKR026C, strain gcn3, stronger effect = lower value 0.991 | S. cerevisiae deletion strains, locus YKR091W, strain srl3, stronger effect = lower value 0.993 | S. cerevisiae deletion strains, locus YLL001W, strain dnm1, stronger effect = lower value 1.03 | S. cerevisiae deletion strains, locus YLL026W, stronger effect = lower value 1.02 | S. cerevisiae deletion strains, locus YLL041C, strain sdh2, stronger effect = lower value 1 | S. cerevisiae deletion strains, locus YLR027C, strain aat2, stronger effect = lower value 1.01 | S. cerevisiae deletion strains, locus YLR039C, strain RIC1, stronger effect = lower value 1.01 | S. cerevisiae deletion strains, locus YLR058C, strain SHM2, stronger effect = lower value 1.01 | S. cerevisiae deletion strains, locus YLR102C, strain apc9, stronger effect = lower value 0.983 | S. cerevisiae deletion strains, locus YLR113W, strain HOG1, stronger effect = lower value 1.1 | S. cerevisiae deletion strains, locus YLR221C, strain rsa3, stronger effect = lower value 0.951 | S. cerevisiae deletion strains, locus YLR258W, strain gsy2, stronger effect = lower value 0.974 | S. cerevisiae deletion strains, locus YLR262C, strain YPT6 (second series), stronger effect = lower value 0.915 | S. cerevisiae deletion strains, locus YLR262C, strain YPT6, stronger effect = lower value 1.04 | S. cerevisiae deletion strains, locus YLR268W, strain sec22, stronger effect = lower value 0.984 | S. cerevisiae deletion strains, locus YLR320W, strain mms22, stronger effect = lower value 0.987 | S. cerevisiae deletion strains, locus YLR330W, strain CHS5, stronger effect = lower value 1.01 | S. cerevisiae deletion strains, locus YLR342W, strain FKS1 (second series), stronger effect = lower value 1.06 | S. cerevisiae deletion strains, locus YLR342W, strain FKS1, stronger effect = lower value 1.01 | S. cerevisiae deletion strains, locus YLR357W, strain rsc2, stronger effect = lower value 0.911 | S. cerevisiae deletion strains, locus YLR370C, strain arc18, stronger effect = lower value 0.995 | S. cerevisiae deletion strains, locus YLR371W, strain rom2, stronger effect = lower value 0.991 | S. cerevisiae deletion strains, locus YLR384C, strain iki3, stronger effect = lower value 1 | S. cerevisiae deletion strains, locus YLR418C, strain cdc73, stronger effect = lower value 0.98 | S. cerevisiae deletion strains, locus YML016C, strain PPZ1, stronger effect = lower value 1.01 | S. cerevisiae deletion strains, locus YML032C, strain rad52, stronger effect = lower value 0.993 | S. cerevisiae deletion strains, locus YML120C, strain ndi1, stronger effect = lower value 1.01 | S. cerevisiae deletion strains, locus YML124C, strain tub3, stronger effect = lower value 0.996 | S. cerevisiae deletion strains, locus YMR078C, strain ctf18, stronger effect = lower value 0.992 | S. cerevisiae deletion strains, locus YMR125W, strain sto1, stronger effect = lower value 1.01 | S. cerevisiae deletion strains, locus YMR129W, stronger effect = lower value 0.992 | S. cerevisiae deletion strains, locus YMR205C, strain PFK2, stronger effect = lower value 1.07 | S. cerevisiae deletion strains, locus YMR223W, strain ubp8, stronger effect = lower value 1.01 | S. cerevisiae deletion strains, locus YMR231W, strain pep5, stronger effect = lower value 0.991 | S. cerevisiae deletion strains, locus YMR307W, strain GAS1, stronger effect = lower value 1 and 0.976 | S. cerevisiae deletion strains, locus YNL067W, strain RPL9B, stronger effect = lower value 0.984 | S. cerevisiae deletion strains, locus YNL071W, strain lat1, stronger effect = lower value 1.01 | S. cerevisiae deletion strains, locus YNL153C, strain GIM3, stronger effect = lower value 1 | S. cerevisiae deletion strains, locus YNL175C, strain NOP13, stronger effect = lower value 0.988 | S. cerevisiae deletion strains, locus YNL183C, strain NPR1, stronger effect = lower value 0.99 | S. cerevisiae deletion strains, locus YNL197C, strain WHI3, stronger effect = lower value 0.935 | S. cerevisiae deletion strains, locus YNL224C, strain SQS1, stronger effect = lower value 1.01 | S. cerevisiae deletion strains, locus YNL233W, strain BNI4, stronger effect = lower value 0.998 | S. cerevisiae deletion strains, locus YNL248C, strain rpa49, stronger effect = lower value 0.946 | S. cerevisiae deletion strains, locus YNL250W, strain rad50, stronger effect = lower value 0.983 | S. cerevisiae deletion strains, locus YNL271C, strain bni1, stronger effect = lower value 1 | S. cerevisiae deletion strains, locus YNL298W, strain CLA4, stronger effect = lower value 0.988 | S. cerevisiae deletion strains, locus YNL307C, strain MCK1, stronger effect = lower value 0.982 | S. cerevisiae deletion strains, locus YNL322C, strain KRE1 (second series), stronger effect = lower value 0.999 | S. cerevisiae deletion strains, locus YNR049C, strain mso1, stronger effect = lower value 0.99 | S. cerevisiae deletion strains, locus YNR052C, strain pop2, stronger effect = lower value 1.01 | S. cerevisiae deletion strains, locus YOL012C, strain htz1 0.788 | S. cerevisiae deletion strains, locus YOL147C, strain pex11, stronger effect = lower value 0.98 | S. cerevisiae deletion strains, locus YOR001W, strain rrp6, stronger effect = lower value 1.03 | S. cerevisiae deletion strains, locus YOR061W, strain CKA2, stronger effect = lower value 1.01 | S. cerevisiae deletion strains, locus YOR069W, strain VPS5, stronger effect = lower value 1 | S. cerevisiae deletion strains, locus YOR070C, strain gyp1, stronger effect = lower value 0.972 | S. cerevisiae deletion strains, locus YOR080W, strain dia2, stronger effect = lower value 1.01 | S. cerevisiae deletion strains, locus YOR083W, strain WHI5 (second series), stronger effect = lower value 0.978 | S. cerevisiae deletion strains, locus YOR083W, strain WHI5, stronger effect = lower value 0.986 | S. cerevisiae deletion strains, locus YOR106W, strain vam3, stronger effect = lower value 0.948 | S. cerevisiae deletion strains, locus YOR136W, strain idh2, stronger effect = lower value 0.97 | S. cerevisiae deletion strains, locus YOR144C, strain elg1, stronger effect = lower value 0.987 | S. cerevisiae deletion strains, locus YOR184W, strain ser1, stronger effect = lower value 0.993 | S. cerevisiae deletion strains, locus YOR231W, strain MKK1, stronger effect = lower value 1.07 | S. cerevisiae deletion strains, locus YOR265W, strain rbl2, stronger effect = lower value 0.996 | S. cerevisiae deletion strains, locus YOR270C, strain vph1, stronger effect = lower value 0.996 | S. cerevisiae deletion strains, locus YOR290C, strain snf2, stronger effect = lower value 0.957 | S. cerevisiae deletion strains, locus YOR316C, strain cot1, stronger effect = lower value 0.991 | S. cerevisiae deletion strains, locus YPL051W, strain arl3, stronger effect = lower value 0.973 | S. cerevisiae deletion strains, locus YPL055C, strain LGE1, stronger effect = lower value 1.01 and 0.959 | S. cerevisiae deletion strains, locus YPL078C, strain atp4, stronger effect = lower value 1.02 | S. cerevisiae deletion strains, locus YPL106C, strain sse1, stronger effect = lower value 0.936 | S. cerevisiae deletion strains, locus YPL240C, strain hsp82, stronger effect = lower value 0.991 | S. cerevisiae deletion strains, locus YPL241C, strain CIN2, stronger effect = lower value 1.01 | S. cerevisiae deletion strains, locus YPL256C, strain CLN2, stronger effect = lower value 1.09 | S. cerevisiae deletion strains, locus YPR119W, strain clb2, stronger effect = lower value 0.999 | S. cerevisiae deletion strains, locus YPR141C, strain kar3, stronger effect = lower value 0.987 | S. cerevisiae deletion strains, locus YPR163C, strain tif3, stronger effect = lower value 0.991 | S. cerevisiae deletion strains, locus YPR167C, strain met16, stronger effect = lower value 0.994 | S. cerevisiae deletion strains, strain wtn01, stronger effect = lower value 1.02 | S. cerevisiae strains, strain wild type, stronger effect = lower value 1

Reference: PubChem BioAssay AID1159580 (chemical genetic matrix, 2015)
